# High-throughput results (PubChem)
# PINK1 expr mod – PINK1 expression modulation; PINK1 immunofluorescence, high-content cytometry, 24 h; Potency, µM (titrated, usually from 76.6 µM), without a hit: at the highest dose activation (PINK1 increase), hits mostly activators; actives 0.2% (n = 410,000); AID 624263; active = well fitted activation curve with a large enough effect; inconclusive = small, poorly fitted or top-dose-only effect; cell line not stated here; note: % of control where 0% means no effect; nearly all actives have a fitted effect of over 65% in size
#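 PINK1 protein, normally rapidly degraded, was detected by immunofluorescence after 24 hour compound treatment of a stable cell line. Titration data (5 concentrations) came from laser-scanning cytometry, with CCCP-treated wells as controls.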
# SW480 rereplic – DNA re-replication induction in SW480 cells; actives 1.8% (n = 340,000); SW480 DNA re-replication, Hoechst DNA content imaging, 48 h; Potency, µM (titrated, usually from 46.1 µM), inactives show at the top dose re-replication activation, most hits filed as activators; note: % of control where 0% means no effect; nearly all actives have a fitted effect of over 55% in size
#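 Readout is total intensity of Hoechst-stained nuclei, excited at 405 nm and collected at 500-530 nm. Compound treatment lasted 48 hr at 37 C in 5% CO2 before staining.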
# MCF10A rerep – induces DNA re-replication in MCF 10a normal breast cells; MCF 10A DNA re-replication, Hoechst nuclear intensity, 48 h; Potency, µM (titrated, usually from 46.1 µM), inactives show top-dose activity, positive = re-replication, hits mostly activators; actives 2.9% (n = 350,000); note: % of control where 0% means no effect; nearly all actives have a fitted effect of over 50% in size
# KB-3-1 cytotox – KB-3-1 parental cell cytotoxicity; AID 1347075; actives 1.4% (n = 400,000); KB-3-1 viability, CellTiter-Glo ATP luminescence, 72 h; Potency, µM (series often up to 46.1 µM), hits mostly cytotoxic; note: % is set by controls: 0 for no effect and ±100 for the full control effect; nearly all actives have a fitted effect of over 60% in size
#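 KB-3-1 parental drug-naive adenocarcinoma cells in DMEM/10% FBS, incubated 72 h at 37 C with pin-transferred compounds across a concentration series. Viability by CellTiter-Glo luminescence; concentration-response curves fitted after normalization.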
# KB-V1 cytotox – kills drug-selected multidrug resistant KB-V1 cells | KB-V1 MDR cells viability, CellTiter-Glo, 72 h | Potency, µM (titrated, usually from 46.1 µM), hits mostly cytotoxic | actives 3.4% (n = 400,000); note: % is set by controls: 0 for no effect and ±100 for the full control effect; nearly all actives have a fitted effect of over 60% in size
#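 KB-V1 cells (P-gp-expressing MDR subline of KB-3-1) in phenol-red-free DMEM with 10% FBS were exposed to library compounds over a concentration series for 72 h at 37 degrees C. Viability read by CellTiter-Glo luminescence; concentration-effect curves fitted after normalization.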
# * hit, by the source's call; i = inactive; ? = inconclusive; · = not tested or not shown; [ ] = remark or other dose. Shown are actives, neighbours in structure and some others; about 6.7% of the full set was active somewhere. Unless noted, calls come from the whole dose curve; as a rule, active = well fitted curve in the direction sought with a large enough effect; inconclusive = small, poorly fitted or top-dose-only effect, or another doubt; inactive = no such curve, though single readings can be large; an effect the other way counts as inactive or inconclusive. Potency is the fitted concentration of half-maximal effect.
SMILES,PINK1 expr mod,SW480 rereplic,MCF10A rerep,KB-3-1 cytotox,KB-V1 cytotox
COCCCn1c(SCC(=O)NC2CCS(=O)(=O)C2)nnc1-c1ccc(Cl)cc1 (stereo not drawn),3%,-6%,0%,i,i
Cn1cc(/C=N\NC(=O)C2COc3ccccc3O2)c2ccccc21 (stereo not drawn),·,17%,5.8µM*,·,·
O=C(CSC(=S)N1CCSCC1)c1ccc(Cl)cc1,-1%,2%,?,8.2µM*,9.2µM*
CC1C(c2ccccc2)OCCN1C(=S)NC(=O)c1ccccc1 (stereo not drawn),1%,·,·,i,i
COc1ccc(OC)c(NC(=O)CSc2c3c(nc4ccccc24)CCCC3)c1,1%,·,·,i,i
CCc1nc(SCC(=O)NC2CCCC2)c2oc3ccccc3c2n1,1%,0%,4%,i,?
CCN1CCN(CCCNC(=O)c2ccc3c(c2)N(Cc2ccc(C)cc2)CCS3)CC1,-1%,15µM*,15%,?,i
COc1cc2nc(Cl)nc(NC(C)C)c2cc1OC,0%,·,·,·,·
Cc1ccccc1N/N=C/c1c(C)nc2ccccn12,-3%,14%,16µM*,i,i
O=Cc1ccc2ccc3cccnc3c2n1,0%,21µM*,?,i,i
CC(C)c1ccc(NC2CCCN(C(=O)CN3CCCCC3=O)C2)cc1 (stereo not drawn),1%,·,·,i,i
Cc1cc(C)n(-c2nc(NC(C)C)nc(NC(C)C)n2)n1,-8%[38.3 µM],2.9µM*,18%,i,?
C[C@H](CO)N1C[C@H](C)[C@@H](CN(C)C(=O)Nc2ccc(C(F)(F)F)cc2)Oc2c(NC(=O)NC3CCCCC3)cccc2C1=O,4%,-46%,3.3µM*,?,i
Cc1ccc(-n2cccc2/C=C2/C(=N)N3C(=NC2=O)SN=C3S(C)(=O)=O)cc1,3%,-3%,16µM*,i,i
CCN(CCNC(=O)C1CCN(Cc2nc(-c3ccc(Cl)cc3)oc2C)CC1)c1ccccc1,-2%,?,?,i,7.3µM*
O=C(Nc1cccc(-c2cn3cccnc3n2)c1)c1cc(Br)ccc1Cl,1%,·,·,?,i
O=C(CSc1cccc[n+]1[O-])N1CCCCCC1,2%,-1%,0%,i,i
O=C(Cc1ccc(Br)cc1)NCc1ccccc1,4%,5.8µM*,5.8µM*,5.8µM*,4.6µM*
Cc1cc(NC(=O)/C=C/c2cccc(Cl)c2)n(-c2nc3ccccc3[nH]2)n1,15%,?,21µM*,?,?
CCC(C)NC(=O)Cn1nc([N+](=O)[O-])c(Cl)c1C (stereo not drawn),11%,?,0%,i,i
Cc1cccc(C2=NN(c3ccccc3)[C@H](CO)[C@H]2c2ccc(Cl)cc2)c1,?,13µM*,2.3µM*,?,?
CC1=NN(c2nc(-c3ccccc3)cs2)C(=O)C1,-1%,-3%,?,i,i
COc1ccc2c(c1)C1C=CCC1C(c1cc3c(cc1Br)OCO3)N2 (stereo not drawn),22%[38.3 µM],9.2µM*,3.7µM*,?,i
N=C(N)SCc1cn(-c2ccccc2)nc1-c1ccc(Br)cc1,0%,18%,?,?,18µM*
O=c1[nH]c(Sc2ccc([N+](=O)[O-])cc2[N+](=O)[O-])nc2ccccc12,3%,?,6.5µM*,i,?
SMILES,PINK1 expr mod,SW480 rereplic,MCF10A rerep,KB-3-1 cytotox,KB-V1 cytotox
O=C(c1ccc(F)cc1)N1CCN(c2cc(N3CCCCC3)c(F)cc2[N+](=O)[O-])CC1,-4%[38.3 µM],13%,30%,i,9.2µM*
CN(C)/C=C/C(=O)c1cnc2n(c1=O)CCS2,1%,-5%,-16%,i,i
Cc1ccc2c(c1)N(C(=O)CCC(=O)N1CCC(C(N)=O)CC1)CCO2,0%,-20%,13%,i,i
CCc1nn(CC(=O)NC2CC2)c(=O)c2cc3c(OC)cccc3n12,1%,·,·,i,i
Cc1cc(NS(=O)(=O)c2ccc(NC(=S)NC(=O)c3cccnc3)cc2)no1,0%,3.3µM*,-9%,i,i
CC(C)(C)c1ccc(-c2nc(NCc3cccnc3)c3ccccc3n2)cc1,-1%,9%,13µM*,i,?
COc1ccc(NS(=O)(=O)c2cc(C(=O)N3CCN(C/C=C/c4ccccc4)CC3)ccc2C)cc1,-2%,-1%,11%,18µM*,5.8µM*
